Results published in PubChem BioAssay AID1063 (University of Pittsburgh Molecular Library Screening Center, 2008).
Screen size: about 200,000 compounds; about 18,000 (9%) were called active. This is one part of a sample in which actives are shown more often than they occur. Unmarked numbers belong to inactive results. Cut-off read from the data, not from the text of the source: active = inhibition above about 50%; inactive = the rest.

assay: Leishmania major promastigote growth inhibition, primary screen (AID 1063); settings: Leishmania major promastigotes, resazurin fluorescence viability; at 10 µM; active compounds read high;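 note: promastigotes grown with compound for 44 hours at 28 °C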

Compound | inhibition
COc1ccc2ccccc2c1CNCc1ccccn1 | 52.1% (active)
CCc1nc2ccccc2c(C(=O)NCc2ccc(OC)cc2)c1C | -2.62%
CN(CC(=O)NCCc1ccccn1)S(=O)(=O)c1ccc(Cl)cc1 | 6.18%
COc1cc(C=O)c(Br)cc1OCC(=O)NCc1ccccc1 | 4.2%
CCOc1cc(NC(=S)NCCCOC)c(OCC)cc1NC(=O)c1ccco1 | 36.4%
CCOc1ccc(NC(=O)CN2CCN(CC(=O)Nc3ccc(OC)cc3)CC2)cc1 | 39.6%
O=C1c2ccccc2S(=O)(=O)N1CC(O)Cn1c2ccccc2c2ccccc21 (stereo not drawn) | -4.57%
CCn1cc(C(=O)NCCCN2CCCCCC2)c(=O)c2cc(S(=O)(=O)N3CCc4ccccc4C3)ccc21 | 89.7% (active)
Cc1ccc(N(Cc2ccc(C(=O)Nc3ccccc3C(=O)NCc3ccco3)cc2)S(C)(=O)=O)cc1C | 61.3% (active)
O=C1c2cccc3c([N+](=O)[O-])ccc(c23)C(=O)N1CC1CCCO1 (stereo not drawn) | 101% (active)
Cc1cc(/C=C2/NC(=O)NC2=O)c(C)n1-c1cccnc1 | 60.6% (active)
O=S(=O)(O)c1nc2ccccc2n1Cc1ccc(Cl)cc1 | -5.39%
c1ccc2cc(OCCN3CCCC3)ccc2c1 | 84.2% (active)
O=C(Nc1cccnc1)c1ccc(Cl)cc1[N+](=O)[O-] | 2.3%
Nc1ccc(S(=O)(=O)Nc2nccc(/C=C/c3ccc(Br)s3)n2)cc1 | 1.78%
CCN(CC(=O)NC1CCS(=O)(=O)C1)S(=O)(=O)c1ccccc1 (stereo not drawn) | 47.9%
Cc1ccc(/C=N\n2c(-c3ccccc3)n[nH]c2=S)s1 | 0.81%
COc1ccc(-c2nc3cc([N+](=O)[O-])ccc3o2)cc1OC | -4.49%
CC(Oc1ccccc1)C(=O)NN1Cc2ccccc2C1=N (stereo not drawn) | -3.38%
CC1CC(C)(C)NC(=S)N1CCC(=O)N1CCN(Cc2ccccc2)CC1 (stereo not drawn) | 0.54%
COc1cccc(OCC(O)CN2CCN(CCO)CC2)c1 (stereo not drawn) | -0.73%
O=C(Nc1ccc2ccccc2c1)Nc1ccc2snnc2c1 | 100% (active)
COC(=O)Cc1ccc(NC(=S)NCc2ccco2)cc1 | -3.07%
C=CCn1c(C)cc(C2=NNC(=NCC)SC2)c1C | 58.5% (active)

Compound | inhibition
NS(=O)(=O)c1ccc(NC(=O)COC(=O)CCc2c[nH]c3ccccc23)cc1 | -4.64%
CCCCC(O)(CCCC)C(=O)NN(C(=O)CCl)c1ccccc1 | 54.5% (active)
COC(=O)C1=C(C)N(c2ccc(C)cc2)/C(=C/c2ccc(O)cc2)C1=O | 97.8% (active)
COC(=O)C1=C(C)N(c2ccc(Br)cc2)C(=O)/C1=C\c1ccco1 | 24.7%
Cn1nnnc1-c1cc(Cl)cc(Cl)c1 | 5.35%
COC(=O)c1cc(NC(=O)CN2CCN(C(C)=O)CC2)cc(C(=O)OC)c1 | 2.15%
OCC1(Cc2ccccc2C(F)(F)F)CCN(Cc2cccc3cnccc23)CC1 | 88.2% (active)
CC(C)CC[n+]1ccn(C2=C([O-])c3ccccc3C(=O)/C2=N\S(=O)(=O)c2ccccc2)c1 | 77.1% (active)
Cc1nc(-c2ccccc2)sc1C(=O)/C=C/N(C)C | -7.03%
O=C(CSc1ccccc1F)NC1CCS(=O)(=O)C1 (stereo not drawn) | 1.43%
COc1ccc(F)cc1C(=O)C1CCCN(C(=O)CCc2ccccn2)C1 (stereo not drawn) | -6.74%
Cn1c(=O)c2c(ncn2CC(=O)N2CCN(c3ccccc3)CC2)n(C)c1=O | -3.01%
COc1ccc(/C=C/C(=O)Nc2cccnc2)cc1OC | -4.52%
CCN(CCCNC(=O)CSc1cc(=O)n(C)c2cc(Cl)ccc12)Cc1ccccc1 | 20.1%
O=C(C1=C[C@H](c2ccc(C(F)(F)F)cc2)C[C@H](OCc2ccc(CO)cc2)O1)N1CCN(Cc2ccccc2)CC1 | 25.6%
COC(=O)c1ccc(CSc2nnc(N)s2)o1 | -5.93%
Oc1ccccc1C=NC1CCCCC1N=Cc1ccccc1O (stereo not drawn) | -8.81%
CSc1ccc(S(=O)(=O)NC2CCCCC2)cc1 | -2.31%
Cc1ccccc1NC(=O)NNC(=O)OC(C)(C)C | -6.97%
CN(C)/C=C(/C(=O)c1ccc(F)cc1)S(=O)(=O)c1ccc(F)cc1 | -1.08%
FC(F)(F)c1cccc(NC(=S)Nc2cccc(Cl)c2)c1 | 75.6% (active)
N#C/C=C(/c1ccc(F)cc1)N1CCOCC1 | 1.16%
CCOc1ccc(N(CC(=O)NCCc2ccc(OC)cc2)S(C)(=O)=O)cc1 | -6.74%
O=C(NCc1ccc(Cl)c(Cl)c1)c1cccnc1 | -2.18%

Compound | inhibition
O=C(CNC(=O)COc1ccccc1)NCCc1ccccn1 | -2.06%
Cc1ccc(C(=O)NC(=S)Nc2ccccc2C)cc1 | 0.17%
Cc1c(C(N)=O)sc2ncn(CCOc3ccccc3)c(=O)c12 | 15.6%
COc1ccc(/C=C(\C#N)C(=O)ONC2=NCCCCC2)cc1 | -4.23%
Cc1[nH]n(-c2ccccc2)c(=O)c1/C=N/NC(=O)c1ccoc1C | 96.8% (active)
Cc1ccc(S(=O)(=O)Nc2nc3ccccc3s2)cc1[N+](=O)[O-] | -8.33%
CCOc1cccc(-c2nn3c(-c4ccccn4)nnc3s2)c1 | 6.06%
CC(=O)Cn1ncc(N2CCOCC2)c(Br)c1=O | 5.25%
Cc1ccc(-c2cn(S(=O)(=O)c3cccc([N+](=O)[O-])c3)nc2N)cc1 | 3.16%
COc1cccc(CN(C)CC(=O)Nc2ccccc2C(=O)Nc2ccccc2)c1 | 16.9%
O=C(Nc1ccc(F)cc1)C1CCN(C(=O)c2ccc([N+](=O)[O-])cc2)CC1 | 5.08%
CCOc1ccc2nc(SC(CC)C(=O)Nc3cc(C)on3)sc2c1 (stereo not drawn) | 6.15%
COc1ccc(C(=O)C2CCCN(Cc3cccn3-c3ccccn3)C2)c(C)c1 (stereo not drawn) | 99.8% (active)
Cc1ccc(CN(C)CC(=O)Nc2cccc([N+](=O)[O-])c2)o1 | 8.58%
COC(=O)c1ccc(NC(=O)c2ccco2)cc1 | -5.73%
Cn1c(=O)n(Cc2ccco2)c(=N)c2c3c(sc21)CCCC3 | 13.8%
CCOP(=O)(OCC)C(Nc1cccc(C)c1)c1ccc(F)cc1 (stereo not drawn) | 61.2% (active)
c1ccc2c(NC3C4CC5CC(C4)CC3C5)nc(N3CCOCC3)nc2c1 (stereo not drawn) | 69.9% (active)
Cc1cc(C)n(-c2nnc(N3CCN(c4ccccc4)CC3)nn2)n1 | 10.3%
CC(C)CCN1CCN(Cc2cn[nH]c2C2CCCCC2)CC1CCO (stereo not drawn) | 24.3%
CCN1C(=O)/C(=C\N2CCN(c3ccccc3)CC2)SC1=S | 0.18%
NNC(=O)c1cnn(-c2ccccc2)c1C(F)(F)F | -1.35%
CN(C)/C=C/C(=O)c1cnc2sccn2c1=O | -6.23%
COc1ccc(CNC(=O)CN2CCC(n3nnc4cc(F)ccc43)CC2)cc1 | 2.66%

Compound | inhibition
Clc1ccc(-c2nnc(-c3ccccc3)nc2N2CCSCC2)cc1 | 58.6% (active)
COc1ccc(OC)c(C(=O)c2ccc(C(=O)O)cc2)c1 | -2.29%
CCN(CC)S(=O)(=O)c1ccc(Cl)c(C(=O)NC(C)C(c2cccs2)N2CCCC2)c1 (stereo not drawn) | 10.7%
CC1CCCN(S(=O)(=O)c2ccc(C(=O)Nc3nnc(-c4ccncc4)o3)cc2)C1 (stereo not drawn) | 12.2%
Cc1cc(C)n(-c2nc(SCC(=O)N3CCCC3)c3c4c(sc3n2)CCCC4)n1 | 63.1% (active)
O=C(COC(=O)CCc1ccc(S(=O)(=O)N2CCOCC2)cc1)Nc1cccc(Cl)c1 | -4.95%
COc1cc(NC(=O)c2cc([N+](=O)[O-])ccc2Br)ccc1NC(=O)c1ccco1 | 99% (active)
COc1ccc(N2C(=O)CC(Sc3n[nH]c(-c4ccc(C)cc4)n3)C2=O)cc1 (stereo not drawn) | -3.19%
O=C1N=C(N2CCOCC2)S/C1=C\C=C/c1ccccc1 | 7.77%
Cc1cc(O)c(NC(=O)c2ccc(C)c([N+](=O)[O-])c2)cc1C | 1.25%
C=CCn1c(-c2sc(-c3ccccc3)nc2C)n[nH]c1=S | -5.29%
CCc1ccc(NC(=O)c2ccc(Cn3cc([N+](=O)[O-])cn3)cc2)cc1 | -3.55%
O=S(=O)(Cc1ccccc1)c1nc2ccccc2n1Cc1ccccn1 | 10.6%
O=C(CCN1CCN(c2ccccc2)CC1)NNC(=S)Nc1ccccc1 | -9.65%
O=C(CSc1nnc(C2CC2)n1Cc1ccccc1)Nc1cccnc1Cl | 3.75%
Cc1ccc(OCC(=O)NC(C)c2ccccc2)c([N+](=O)[O-])n1 (stereo not drawn) | 11.1%
COc1ccc(-n2c(C)nn(CC3CC3)c2=O)cc1 | -6.72%
COc1cc(NC(=S)NCc2ccc(S(N)(=O)=O)cc2)cc(OC)c1 | 11.8%
COCCn1c(C)cc(C(=O)CSc2nc3ccccc3c(=O)n2C(C)COC)c1C (stereo not drawn) | 15.4%
CCO[C@H]1OC(C(=O)N2CCCCCCC2)=C[C@@H](c2ccc(C(F)(F)F)cc2)[C@@H]1CCCO | -8.31%
Cc1cccc(N2CCN(c3ccc(NC(=O)/C=C\C(=O)O)cc3)CC2)c1 | -2.44%
